Reference: the OligoGym collection

These sequences were tested against NLRP2 (assay: pooled miR-30 sensor sort-seq; sequence = guide strand). Conditions: shRNA.

Row | Sequence | sensor-assay potency score (higher = more potent)
1 | TTCAATATATACCTGCACCTAT | -0.184
2 | TATACCTGCACCTATTGTCTTT | -0.461
3 | TTACAGTCTTGTGACCTCGAAG | -1.08
4 | TTTCTCAGTATCAATAATCAGT | -0.723
5 | TTCGTCTTCAATATATACCTGC | 0.466
6 | TTTCTGTAAACGCTTGTGCTTC | -0.408
7 | AAGTCATCTATTTTCAACCTGA | 0.0295
8 | TTTTTGAACACCACTCTCTGGA | 0.671
9 | TATTTCTTTGAACTGAGCCATC | -1.26
10 | TACAACTTATGTCGCATCGCAG | -0.571
11 | TTCTGTTTTGAAGCGCTCCAGC | -0.763
12 | TTTTTCTTCTATTTCTTCCAGC | -0.106

These sequences were tested against NLRP3 in the same assay as above. Conditions: shRNA.

Row | Sequence | sensor-assay potency score (higher = more potent)
13 | TTACAAATAGAGATTCTCGAAA | -0.224
14 | TTTTGGAACAGGTTCATCCTCA | -0.144
15 | TGTGATGACAACAACACCCGAT | 0.603
16 | TTCTCTGTCTGACCCCTCGGGA | -1.19
17 | AAGCTGTAGAACTTCTCGCAGT | -0.94
18 | TTCTCATAAAGGTCTCTCCTGT | -0.131
19 | TTGGCTTTCACTTCAATCCATT | -0.825
20 | TTGTCTAATTCCAACACCTGAA | -0.802
21 | TCAAACAGCAACTCCATCTTAA | -0.477
